Screens (PubChem)
The list is not random: actives were taken first. Their share in the collection is about 2.4%.
p53 mut binder – binders of human mutant p53 | small molecule microarray binding, anti-GST fluorescence | calls only | 17,000 tested, 0.4% active;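 active = compounds whose four printed spots each glow above background more than chance allows, each with a p-value under 7%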
NFkB binder – binds human NF-kappa-B p105 on microarray; Small molecule microarray, anti-His fluorescence binding; 17,000 tested, 1.3% active; P19838; calls only;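 active = spot fluorescence over background significantly raised, with a chance value under 7% in all four replicate spots of the compound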;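 note: probe protein is his-tagged human p50 processed subunit at 1 µg/ml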
Target sequence (P19838 1-433 limits assumed): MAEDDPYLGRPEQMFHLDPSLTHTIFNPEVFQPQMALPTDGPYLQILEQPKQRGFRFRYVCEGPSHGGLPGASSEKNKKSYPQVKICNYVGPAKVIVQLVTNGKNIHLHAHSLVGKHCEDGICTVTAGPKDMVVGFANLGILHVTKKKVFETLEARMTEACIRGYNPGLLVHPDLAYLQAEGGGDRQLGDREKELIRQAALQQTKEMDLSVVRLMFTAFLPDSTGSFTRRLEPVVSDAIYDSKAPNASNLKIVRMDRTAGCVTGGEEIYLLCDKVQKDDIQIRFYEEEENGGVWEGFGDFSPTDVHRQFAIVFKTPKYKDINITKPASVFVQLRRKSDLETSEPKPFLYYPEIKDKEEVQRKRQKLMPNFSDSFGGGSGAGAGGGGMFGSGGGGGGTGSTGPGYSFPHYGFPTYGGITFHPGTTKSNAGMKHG
c-Myc SMM – binds human c-Myc on microarray | AID 624141 | 17,000 tested, 1.5% active | small molecule microarray, His-c-Myc binding, anti-His fluorescence | calls only | P01106;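 active = spot fluorescence over background with P-value below 7% in all four replicate spots, showing protein binding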
STAT3 binder – STAT3 (human) binding; P40763; Small molecule microarray, His-STAT3 binding, anti-His fluorescence; calls only; 17,000 tested, 0.2% active;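 active = compounds whose four printed spots each show fluorescence over background unusually high for their array block, chance value under 7%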
Large screens that a line does not name were inactive.

O=S(=O)(NCc1nc2ccccc2[nH]1)c1ccc(Cl)c(Cl)c1	none
C[C@H](CO)N1C[C@H](C)[C@@H](CN(C)C)OCCCC[C@H](C)Oc2ccc(NC(=O)Nc3cccc4ccccc34)cc2C1=O	p53 mut binder active
COC1CC(OC2CCC3(C)C(CCC4(O)C3CC(OC(=O)c3ccccc3)C3(C)C(O)(C(C)=O)CCC43O)C2)OC(C)C1OC1CC(OC)C(OC2OC(C)C(OC3OC(CO)C(O)C(O)C3O)C(OC)C2O)C(C)O1 (configuration not stated)	NFkB binder active, c-Myc SMM active
C[C@@H]1CCCCO[C@@H](CN(C)C(=O)CCC(F)(F)F)[C@@H](C)CN([C@H](C)CO)C(=O)c2cc(NS(=O)(=O)c3ccccc3)ccc2O1	none
C[C@@H]1CC[C@]2(C(=O)O)CC[C@]3(C(=O)O)C(=CCC4[C@@]5(C)CC[C@H](O[C@@H]6O[C@@H](C)[C@H](O[C@@H]7O[C@H](CO)[C@@H](O)[C@H](O)[C@H]7O)[C@@H](O)[C@H]6O)C(C)(C)C5CC[C@]43C)C2[C@H]1C (some centres not stated)	none
C[C@@H]1CCCCO[C@@H](CN(C)S(=O)(=O)c2ccccc2)[C@H](C)CN([C@H](C)CO)C(=O)c2cc(N(C)C)ccc2O1	none
C[C@@H]1CCCCO[C@H](CN(C)C(=O)CCC(F)(F)F)[C@H](C)CN([C@@H](C)CO)C(=O)c2cc(NC(=O)CCC(F)(F)F)ccc2O1	NFkB binder active
COc1cc(Cl)cc(C(=O)O)c1OCC(=O)O	none
Cc1ccc(S(=O)(=O)Nc2ccc3c(c2)C(=O)N([C@@H](C)CO)C[C@H](C)[C@@H](CN(C)C(=O)CCC(F)(F)F)OCCCC[C@H](C)O3)cc1	NFkB binder active
COc1cc(S(=O)(=O)n2cnc3cc(C)c(C)cc32)c(OC)cc1Cl	none
COc1ccc(CN(C)C[C@H]2OCCCC[C@@H](C)Oc3ccc(NC(=O)Nc4c(C)noc4C)cc3C(=O)N([C@@H](C)CO)C[C@@H]2C)cc1	none
C=C1CCC2(C(=O)OC3OC(CO)C(O)C(O)C3OC3OCC(O)C(O)C3O)CCC3(C)C(=CCC4C5(C)CCC(OC6OC(CO)C(O)C(O)C6O)C(C)(CO)C5CCC43C)C2C1 (configuration not stated)	none
C=CCOC(=O)[C@H]1[C@@H]2C(=O)O[C@@H](c3ccccc3)[C@@H](c3ccccc3)N2[C@@H](c2ccc(OCCOC(=O)[C@@H]3C[C@@H]4C(=O)N5CCC[C@H]5C(=O)N4[C@@H]3c3ccc(O)cc3)cc2)[C@]12C(=O)Nc1ccc(I)cc12	none
C=C1CCC2(C(=O)O)CCC3(C)C(=CCC4C5(C)C[C@@H](O)[C@H](O)C(C)(CO)C5CCC43C)C2C1C (some centres not stated)	NFkB binder active, c-Myc SMM active
Cn1ccnc1SCC(=O)Nc1cccc(F)c1	none
CC1OC(OCC2(C)C=C3C4CCC5C6(C)CCC(O)C(C)(COC7OC(CO)C(O)C(O)C7O)C6CCC5(C)C4(C)CCC3(C(=O)O)CC2)C(O)C(O)C1O (configuration not stated)	none
COc1cc(C2C(C(=O)c3cccs3)C(=O)C(=O)N2Cc2ccco2)cc(OC)c1OC (configuration not stated)	none
C[C@@H]1CCCCO[C@H](CN(C)C(=O)c2ccccc2)[C@H](C)CN([C@@H](C)CO)C(=O)c2cc(NC(=O)Nc3ccc(F)cc3)ccc2O1	NFkB binder active
CC(C)OC(=O)c1cn(Cc2c(F)cccc2F)c2sc(-c3ccc(NC(=O)C(C)C)cc3)c(CN(C)Cc3ccccc3)c2c1=O	NFkB binder active, c-Myc SMM active
CCCN(C)C[C@@H]1OCCCC[C@@H](C)Oc2ccc(NC(=O)Nc3ccc(F)cc3)cc2C(=O)N([C@H](C)CO)C[C@H]1C	NFkB binder active
C[C@H](CO)N1C[C@H](C)[C@H](CN(C)C(=O)c2ccccc2)OCCCC[C@H](C)Oc2ccc(NC(=O)Nc3ccc4c(c3)OCO4)cc2C1=O	p53 mut binder active, c-Myc SMM active
C[C@@H]1CN([C@@H](C)CO)C(=O)c2cc(NC(=O)Nc3ccc(F)cc3)ccc2O[C@@H](C)CCCCO[C@H]1CN(C)C(=O)c1ccccc1	none
C[C@H](CO)N1C[C@H](C)[C@@H](CN(C)CC2CCCCC2)OCCCC[C@H](C)Oc2ccc(NC(=O)Nc3cccc4ccccc34)cc2C1=O	NFkB binder active
O=C1C2(CO)C=C(Br)[C@H](C[C@@H]2c2ccccc2)[C@@]12CO2	none
N#Cc1cc(C#N)c(SCCN2CCOCC2)nc1N	p53 mut binder active
C[C@@H]1CCCCO[C@@H](CN(C)C(=O)Nc2cccc3ccccc23)[C@H](C)CN([C@H](C)CO)C(=O)c2cc(NC(=O)Nc3ccc(F)cc3)ccc2O1	NFkB binder active, c-Myc SMM active
O=C(O)CNc1ncnc2oc(-c3ccccc3)c(-c3ccccc3)c12	none
O=C1O[C@H](c2ccccc2)[C@H](c2ccccc2)N2[C@H]1[C@@H](C(=O)N1CCCCCCC1)[C@]1(C(=O)Nc3ccc(C#CC4=CCCCC4)cc31)[C@H]2c1ccccc1OCCO	p53 mut binder active, NFkB binder active, c-Myc SMM active
O=C(c1ccccc1)c1ccc(N2CCOCC2)cc1O	none
CC1CC(=O)C2=C(CCC34OC23C(=O)c2cccc(O)c2C4O)C1 (configuration not stated)	none
COC(=O)C(CC#Cc1ccc2c(c1)[C@]1(C(=O)N2)[C@H](C(=O)N2CCCCCCC2)[C@H]2C(=O)O[C@H](c3ccccc3)[C@H](c3ccccc3)N2[C@@H]1c1ccccc1OCCO)C(=O)OC	NFkB binder active
